ALOX12 inh: blocks human arachidonate 12S-lipoxygenase. P18054. purified 12hLO, xylenol orange hydroperoxide absorbance. Potency, µM (series often up to 108 µM), for inactives: at the top dose activity change, negative = inhibition, usual class: inhibitors. actives 1.1% (n = 580,000). AID 1671190; further: on the % scale 0 is the no-effect control and ±100 the full control effect
Target sequence (P18054 whole entry, looked up): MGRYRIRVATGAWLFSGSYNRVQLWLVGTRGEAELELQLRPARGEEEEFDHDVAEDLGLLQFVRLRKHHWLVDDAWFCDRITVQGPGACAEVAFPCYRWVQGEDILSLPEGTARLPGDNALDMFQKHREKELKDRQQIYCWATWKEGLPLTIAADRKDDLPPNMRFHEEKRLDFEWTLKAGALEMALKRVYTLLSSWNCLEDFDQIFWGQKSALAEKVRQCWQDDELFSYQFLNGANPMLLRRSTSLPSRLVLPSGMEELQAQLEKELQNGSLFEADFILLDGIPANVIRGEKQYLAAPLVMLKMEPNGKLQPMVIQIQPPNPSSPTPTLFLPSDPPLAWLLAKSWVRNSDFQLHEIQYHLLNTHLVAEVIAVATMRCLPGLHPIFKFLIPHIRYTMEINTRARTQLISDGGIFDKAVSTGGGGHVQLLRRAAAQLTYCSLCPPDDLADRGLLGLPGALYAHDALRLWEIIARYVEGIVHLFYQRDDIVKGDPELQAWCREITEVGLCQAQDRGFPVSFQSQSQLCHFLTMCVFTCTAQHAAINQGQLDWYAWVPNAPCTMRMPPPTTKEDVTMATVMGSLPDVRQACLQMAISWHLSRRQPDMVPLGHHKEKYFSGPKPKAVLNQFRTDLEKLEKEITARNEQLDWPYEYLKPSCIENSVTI
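Purified human 12hLO at 150 nM in 25 mM Hepes, 0.01% Triton X-100, pH 7.0, preincubated 15 min at room temperature with compound. Reaction started with 40 uM arachidonic acid, 30 min at room temperature. Hydroperoxide measured by Fe-xylenol orange, 573/405 nm absorbance ratio.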
ClpP mod: qHTS Assay for Activators of ClpP. actives 1.9% (n = 340,000). purified B. subtilis ClpP, FRET peptide cleavage, 20 min. AID 651965, 2013. Potency, µM (top dose mostly 57.5 µM), for inactives: top-dose activity change, negative = active; active means well fitted falling curve with a large enough effect; inconclusive means small, poorly fitted or top-dose-only effect; inactive means no such curve, though single readings can be large or run the other way; further: the source files actives as falling curves though it sought activators and does not explain the sign; nearly all actives have a fitted effect of over 65% in size
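ClpP 10 microg/mL final, pH 8 Tris/KCl buffer with BSA, glycerol, Tween-20; compound pinned in; FRET-FV substrate; RT 20 min; Ex320/Em430; ΔFRET vs ADEP 5.8 microM, DMSO, no enzyme.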
TDP1 inh: TDP1 (human) enzyme inhibition. recombinant TDP1, AlphaScreen DNA substrate cleavage. Potency, µM (highest dose often 130 µM), for inactives: at the highest dose activity change, negative = inhibition, hits mostly inhibitors. actives 0.28% (n = 350,000). AID 485290; further: on the % scale 0 is the no-effect control and ±100 the full control effect; nearly all actives have a fitted effect of over 40% in size
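Recombinant human Tdp1 (E. coli-expressed, 1 nM final) preincubated with compounds 15 min at room temperature, then 5'-biotin/3'-phosphotyrosine-FITC DNA substrate (15 nM final) added for 5 min. AlphaScreen beads (10 ug/ml final) added 10 min; cleavage lowers signal.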
Rango release inh: inhibition of RanGTP-driven Rango-importin beta dissociation. actives 0.071% (n = 340,000). Potency, µM (titrated, usually from 46.1 µM), inactives show at the highest dose activity change, negative = inhibition. Biochemical FRET Rango-importin beta, RanGTP-induced dissociation; calls by dose curve; further: % of control where 0% means no effect; nearly all actives have a fitted effect of over 45% in size
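Recombinant Rango FRET biosensor (EYFP–snurportin 1 IBB–cerulean CFP10) at 0.1 uM premixed with 0.25 uM importin beta in PBS, 1 mM DTT, 0.02% Tween-20, 0.1% BSA. Compound added 5 min; RanGTP-RCC1 (0.6 uM Ran, 2 mM GTP, 0.2 uM RCC1) then triggers release, read at 45 min.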
Rango complex inh: prevents formation of the Rango-importin beta complex; Rango CFP/YFP FRET sensor + importin beta, 45 min; Potency, µM (highest dose often 92.2 µM), for the others: at the top dose inhibition of complex formation; actives 0.031% (n = 340,000); AID 540263; calls by dose curve;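 further: 0% = DMSO wells and 100% = buffer wells lacking importin beta; nearly all actives have a fitted effect of over 15% in size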
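FRET biosensor (snurportin 1 IBB flanked by EYFP and cerulean), 50 nM, with compound 5 min, then 0.125 microM importin beta in PBS, 1 mM DTT, 0.02% Tween-20, 0.1% BSA. CFP/YFP ratio read after 45 min at room temperature; pre-read flags interference.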
TSG101-PTAP inh: blocks PTAP/TSG101 interaction to inhibit HIV-1 budding; AID 493005; Potency, µM (titrated, usually from 115 µM), for the others: top-dose activity change, negative = inhibition, hits mostly inhibitors; Fluorescence polarization, FITC-PTAP peptide / Tsg101 binding; 340,000 tested, under 10 active; active means well fitted inhibition curve with a large enough effect in the main read-out, with a control signal flat, not every such curve was filed as active; inconclusive means small, poorly fitted or top-dose-only effect, or effect the other way, or a change in a side signal; inactive means no such curve, though single readings can be large or run the other way; further: % of control where 0% means no effect
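FP read-out: FITC-PTAP peptide, 50 nM final, binding Tsg101 binding domain, 10 uM final; 20 min, r.t.; 10 mM HEPES pH 7.5, 0.15 M NaCl, 0.01% Tween 20, 3 mM EDTA, 0.1 mM TCEP.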
* = called active by the depositor; ? = inconclusive; . = no result shown; ! = a repeat was not active; [ ] = another dose, or the depositor's remark. Shown are actives, neighbours in structure and some others; about 2.4% of the full set was active somewhere. Unless noted, the call rests on the fitted dose curve; in most records, active means well fitted curve in the direction sought with a large enough effect; inconclusive means small, poorly fitted or top-dose-only effect, or another doubt; inactive means no such curve, though single readings can be large; an effect the other way counts as inactive or inconclusive. Potency means the concentration at half of the fitted maximal effect.

SMILES	ALOX12 inh	ClpP mod	TDP1 inh	Rango release inh	Rango complex inh	TSG101-PTAP inh
COc1ccc(C2Nc3ccccc3C(=O)N2Cc2ccco2)cc1COc1ccc(NC(C)=O)cc1 (configuration not stated)	0%[57.4 µM]	32µM*!	5%	-22%	-4%	-6%
CSc1nc(N(C)CCO)c2sc3c(c2n1)COC(C)(C)C3	16%	.	.	.	.	.
C=CCNC(=S)NN=C1CCCCCCC1	14µM*	0%	5%	-3%	0%	-9%
COC(=O)CSc1nc(N2CCOCC2)c2c(c1C#N)CCCC2	?	-6%	.	10%	-2%	-6%
COc1ccc(C(=O)Oc2cccc(C)c2)cc1Br	-22%	.	.	.	.	.
COc1ccc(OC)c(S(=O)(=O)N2CCC[C@H]2C(=O)Nc2cc(C)on2)c1	-8%	.	.	.	.	.
COc1ccc(NC(=O)c2cc3ccccc3oc2=O)cc1OC	17%	.	.	.	.	.
CC(C)n1ncc2c(C(=O)NCCc3ccc(F)cc3)cc(C3CC3)nc21	-7%	32µM*	1%	-22%	-2%	0%
CCN1CCN(c2ccc(S(=O)(=O)N3CCCCC3)cc2NC(=O)Cc2ccccc2F)CC1	-12%	-6%	-3%	-3%	1%	-1%
O=C(C1CC1)N1CCCC(c2nnnn2-c2ccccc2)C1 (configuration not stated)	15%	.	.	.	.	.
CSc1ccc(N/C=C/C(=O)c2ccc(C)c(C)c2)cc1	-28%	.	.	.	.	.
O=C1CSC(c2cn(-c3ccccc3)nc2-c2ccccc2)N1Cc1ccco1 (configuration not stated)	45µM*	1%	-6%	7%	-1%	1%
COc1ccc(-c2c(C)oc3cc(OCC(=O)Nc4ccc5c(c4)OCCO5)ccc3c2=O)cc1	6%	.	.	.	.	.
O=c1[nH]c2cc3c(cc2cc1C(c1nnnn1CC1CCCO1)N1CCCCCC1)OCCO3 (configuration not stated)	-5%	32µM*	3%	?	?	-1%
CCOC(=O)c1ccc(NC(=S)NCCc2ccccc2)cc1	?	-12%	7%	4%	0%	-4%
CCOC(=O)N1CCN(C(=O)c2cn(CC(C)C)c(=O)c3c2c2ccccc2n3C)CC1	1%	25µM*	8%	-5%	?	-8%
CCOC(=O)c1c(NC(=O)c2ccco2)sc2c1CCCCC2	-16%	35µM*	.	5%	1%	-7%
CCOC(=O)C1CCN(C(=O)Nc2ccc3nccnc3c2)CC1	0%	32µM*	1%	-5%	0%	-1%
O=C(NCc1nnnn1-c1ccc(F)c(F)c1)c1ccc(S(=O)(=O)N2CCOCC2)cc1	18%	35µM*	.	14%	-1%	-3%
CCc1nc2c(c(=O)[nH]1)C(CC)(CC)Cc1ccccc1-2	0%	-2%	5%	8%	3%	-2%
Cc1c(/C(O)=C2/C(=O)C(=O)N(CCN3CCOCC3)C2c2cccs2)cnn1-c1ccccc1 (configuration not stated)	?	11µM*	5%	3%	0%	0%
CCCCn1c(O)c(C2=Nc3ccccc3SC(c3ccc(O)cc3)C2)c(=O)[nH]c1=O (configuration not stated)	28µM*	.	.	.	.	.
COc1ccc2c(c1)OC[C@H]1[C@H]2N2C(=O)CN(Cc3ccco3)C(=O)[C@@]2(C)[C@H]1c1ccccc1	7.1µM*	2%	4%	-6%	5%	0%
Cc1cccc(NC(=S)NN=C2CCCC2)c1	14µM*	.	.	.	.	.
CC(=O)C1=C(C)N(Cc2ccc(F)cc2)C(=S)NC1c1cccc(Cl)c1 (configuration not stated)	45µM*	.	.	.	.	.
SMILES	ALOX12 inh	ClpP mod	TDP1 inh	Rango release inh	Rango complex inh	TSG101-PTAP inh
CCc1nnc([C@@H]2CC(F)(F)CN2C(=O)C2CC2)o1	23%	.	.	.	.	.
Cc1nc(N)nc(N2CCOC(Cc3noc(-c4ccccn4)n3)C2)c1C (configuration not stated)	18%	.	.	.	.	.
Cc1ccc(CNC(=O)c2ccc(CSCc3ccc(C)cc3)o2)cc1	11µM*!	-1%	-3%	.	.	.
CC(=O)Nc1ccc(Oc2ccc3nnc(-c4ccc(Br)cc4)n3n2)cc1	-1%	.	.	.	.	.
CON=C(C(=O)NC1C(=O)N2C(C(=O)O)=C(CSc3nc(=O)c(=O)[nH]n3C)CSC12)c1csc(N)n1 (configuration not stated)	10%	-1%	.	-22%	-6%	2%
CC1CCCCN1Cc1c(O)ccc2c(=O)c(-c3ccc(Cl)cc3)coc12 (configuration not stated)	0%	13µM*	-3%	-4%	1%	-2%
CC1(C)C(=O)OC(c2cccn2-c2ccc([N+](=O)[O-])cc2)C(C)(C)C1=O (configuration not stated)	0%	1%	1%	4%	1%	-3%
CC1CCN(S(=O)(=O)c2cccc(-c3cn4cc(Cl)ccc4n3)c2)CC1	0%	35µM*	5%	3%	-1%	0%
Cc1cccc(C)c1NC(=O)CN(C)C(=O)c1cc(S(=O)(=O)N(C)C)ccc1N1CCCC1	-42%	-23%	.	-2%	3%	-1%
CCOC(=O)c1oc2ccccc2c1NC(=O)CN1CCN(C)CC1	2%	-24%	-1%	-6%	-4%	-9%
CCCc1nn2c(=O)cc(COc3cccc(NC(=O)c4ccco4)c3)nc2s1	-4%	-2%	0%	-11%	-3%	-3%
Cc1ccc(C(=O)N2CCn3c(nn(-c4ccc(F)cc4)c3=O)C2)cc1	13%	.	.	.	.	.
S=c1[nH]nc(-c2cc3ccccc3o2)n1Cc1ccccc1	45µM*	3.2µM*	2%	-6%	2%	-2%
O=C(NCCc1ccc(F)cc1)C1CCCN(c2ccc3nnc(C(F)(F)F)n3n2)C1 (configuration not stated)	1%	.	.	.	.	.
NNC(=O)CSc1cccc2cccnc12	-3%	?	-3%	9%	1%	-1%
Nc1c(C(=O)Nc2ccccc2)sc2nc(N3CCOCC3)c3c(c12)CCCC3	?	5%	.	.	.	.
CCCCCCCC(=O)N/N=C(\C)c1ccc(O)cc1O	21%	16%	1%	-7%	2%	-3%
Cc1ccc(C(=O)CS(=O)(=O)c2ccc(C)cc2)cc1	-22%	.	.	.	.	.
CC(C)Oc1ccc(OCCCN2CCCCCC2)cc1	0.45µM*	-2%	0%	0%	0%	0%
COc1cc(Cl)ccc1OCc1nc2c(n1Cc1ccccc1)C(=O)N(CC1CCOCC1)CCN2	46%	.	.	.	.	.
Cc1cccc(N2C(=O)c3ccccc3NC2c2cn(C)c(=O)n(C)c2=O)c1 (configuration not stated)	3%	.	.	.	.	.
Cc1cc(Cl)ccc1S(=O)(=O)N1CC(c2nc(Cc3ccccc3)no2)C1	-1%	.	.	.	.	.
CCNC(=O)NC(=O)CNc1ccccc1N(C)Cc1ccccc1	7.1µM*	.	.	.	.	.
C[S+](=O)([O-])N1CC2(Cc3ccccc31)CN(C(=O)c1ccccc1Cl)C2	-6%	.	.	.	.	.
O=C(c1cc2c(F)cccc2s1)N1CCCC1Cc1ccccc1 (configuration not stated)	3%	.	.	.	.	.
Cc1ccc(-c2n[nH]c(=S)n2/N=C/c2cccn2C)cc1	25µM*	-1%	4%	-2%	-5%	0%
